From PubChem BioAssay AID1345085 (National Center for Advancing Translational Sciences (NCATS), 2018) come the findings set out here.

Records with an inconclusive call do not appear. Active and inactive are the calls of the source. Calls follow the shape of the dose curve; as a rule, active = well fitted cell-killing curve with a large enough effect; inconclusive = small, poorly fitted or top-dose-only effect, or effect the other way; inactive = no such curve, though single readings can be large or run the other way.
% is scaled to controls: 0 for no effect and ±100 for the full control effect; potency is read from the fitted curve at half-maximal effect.

This assay concerns HeLa. As to the kind of experiment: Confirmatory qHTS for gynecologic anti-cancer compounds from libraries of approved drugs and bioactive compounds. Also: nearly all actives have a fitted effect of over 55% in size. Particulars: gynecologic cancer cell panel viability, ATPlite luminescence, 48 h; series mostly up to 57.6 µM; activity change, negative = viability loss: at the top concentration. Put shortly:
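ATP-based luminescent viability (ATPlite) after 48 h drug treatment at 37 °C, 5% CO2, across 57.5 uM–0.977 nM in 1:3 steps. Cells seeded at 1,000 per well 16 h beforehand; IC50 values computed, HEK 293T as selectivity control.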
For orientation: Quantitative high-throughput screening tests each substance at several concentrations.
Turning to `COc1cc(N2CCC(N(C)C)CC2)ccc1Nc1ncc(Cl)c(Nc2ccccc2P(C)(C)=O)n1`, the Potency was 1.37 µM (active).

For `Cc1cc(Nc2nc(N[C@@H](C)c3ccc(F)cc3)c(C#N)cc2F)n[nH]1`, the Potency was 1.09 µM (active).

In the case of `CC(C)CC(=O)Nc1n[nH]c2c1CN(C(=O)C1CCN(C)CC1)C2(C)C`, the Potency was 3.43 µM (active).

As for `CCN(CC)CCNC(=O)c1c(C)[nH]c(/C=C2\C(=O)Nc3ccc(F)cc32)c1C`, the Potency is 12.6 µM (active).

`CC1=C(/C=C/C(C)=C/C=C/C(C)=C/C(=O)Nc2ccc(O)cc2)C(C)(C)CCC1`: the Potency was 24.3 µM (active).

With `O=c1c(-c2ccc(O)cc2)coc2cc(O)cc(O)c12`, the Potency is 12.2 µM (active).

As for `O=c1[nH]c(=O)n([C@H]2C[C@H](O)[C@@H](CO)O2)cc1F`, the Potency was 2.43 µM (active).

Consider `CC(C)n1nc(-c2cc3cc(O)ccc3[nH]2)c2c(N)ncnc21`, for which the Potency is 5.44 µM (active).

`Nc1ncnc2c1ncn2[C@@H]1O[C@H](CO)C[C@H]1O`: the “activity change, negative = viability loss” value was 2.12% (inactive).

As for `Cn1cc(-c2ccc3ncc(Cc4ccc5ncccc5c4)n3n2)cn1`, the “activity change, negative = viability loss” value is 4.63% (inactive).

On to `OCCNC1CCCc2c1[nH]c1ccc(-c3ccccc3)cc21` (stereo unspecified), for which the Potency was 1.93 µM (active).

Take `Cc1ccc(C(=O)Nc2ccc(Oc3cc4cnn(C)c4cc3-c3cn[nH]c3)c(F)c2)c(=O)n1-c1ccc(F)cc1`: the Potency is 8.63 µM (active).

For the molecule `Cc1csc(NC(=O)c2sc3nc4c(c(C(F)(F)F)c3c2N)CCC4)n1`, the Potency is 1.93 µM (active).

Take `CNC1CCC(N(Cc2cccc(-c3ccncc3)c2)C(=O)c2sc3ccccc3c2Cl)CC1` (stereo unspecified): the Potency is 27.3 µM (active).

Regarding `Cc1cc(CN2CCN(c3c(Br)cnc4nc(-c5ccc(N6CCN(C)CC6)cc5)[nH]c34)CC2)no1`, the Potency is 3.06 µM (active).

On to `CCc1cccc(CC)c1NC(=O)N1Cc2[nH]nc(NC(=O)c3ccc(N4CCN(C)CC4)cc3)c2C1`, for which the Potency was 1.53 µM (active).

In the case of `C=CC(=O)Nc1cccc(Oc2nc(Nc3ccc(N4CCN(C)CC4)cc3)ncc2Cl)c1`, the Potency is 6.85 µM (active).

For the molecule `NC1(c2ccc(-c3nc4ccn5c(=O)[nH]nc5c4cc3-c3ccccc3)cc2)CCC1`, the “activity change, negative = viability loss” value was 5.7% (inactive).

Take `Nc1nccc(Oc2ccc(NC(=O)c3c[nH]cc(-c4ccc(F)cc4)c3=O)cc2F)c1Cl`: the Potency is 6.85 µM (active).

Consider `c1nc2nc(Nc3ccc(N4CCOCC4)cc3)nc(NC3CCCCC3)c2[nH]1`, for which the Potency is 1.88 µM (active).

Take `COc1ccc(OC)c(-c2nnc3ccc(-c4ccc(OC)c(O[C@@H]5CCOC5)c4)nn23)c1`: the Potency is 5.44 µM (active).

On to `COc1cccc2cc(-c3nc(C4CCC(C(=O)O)CC4)n4ncnc(N)c34)[nH]c12` (stereo unspecified), for which the Potency is 4.85 µM (active).

In the case of `C=CC(=O)Nc1cc2c(Nc3ccc(F)c(Cl)c3)ncnc2cc1OCCCN1CCOCC1`, the Potency is 27.3 µM (active).

Regarding `Cc1cc(Nc2nc(N[C@@H](C)c3ncc(F)cn3)ncc2Cl)n[nH]1`, the Potency is 0.968 µM (active).

For the molecule `Cc1cc(C(C)Nc2ccccc2C(=O)O)c2nc(N3CCOCC3)cc(=O)n2c1` (stereo unspecified), the Potency was 17.2 µM (active).

For `COC(=O)c1ccc2c(C(=Nc3ccc(N(C)C(=O)CN4CCN(C)CC4)cc3)c3ccccc3)c(O)[nH]c2c1`, the Potency is 24.3 µM (active).

In the case of `CCCCc1nc2cc(/C=C/C(=O)NO)ccc2n1CCN(CC)CC`, the Potency was 1.72 µM (active).

Take `CC(C)c1nn(-c2c(Cl)cccc2Cl)c2nc(Cc3ccc(OCCO)cc3)[nH]c(=O)c12`: the Potency was 0.122 µM (active).

Regarding `O=C(CCCCCCC(=O)Nc1ccccc1)NO`, the Potency was 3.43 µM (active).

With `CCS(=O)(=O)c1cccc(-c2cc(C(=O)NC3CCN(C)CC3)c(C)c3[nH]c4ncc(C)cc4c23)c1`, the Potency was 0.476 µM (active).

`Cc1ccc(C(=O)Nc2ccc(CN3CCN(C)CC3)c(C(F)(F)F)c2)cc1C#Cc1cnc2cccnn12`: the Potency is 1.72 µM (active).

On to `COc1cc(Nc2c(C#N)cnc3cc(OCCCN4CCN(C)CC4)c(OC)cc23)c(Cl)cc1Cl`, for which the Potency is 27.3 µM (active).

Regarding `CN(C)CCC(CSc1ccccc1)Nc1ccc(S(=O)(=O)NC(=O)c2ccc(N3CCN(Cc4ccccc4-c4ccc(Cl)cc4)CC3)cc2)cc1[N+](=O)[O-]` (stereo unspecified), the Potency was 19.3 µM (active).

As for `CC(C)(C(=O)NCC(F)(F)C(F)(F)F)C(=O)NC1C(=O)Nc2ccccc2-c2ccccc21` (stereo unspecified), the Potency is 6.11 µM (active).

Turning to `O=C(O)c1ccc(Nc2ncc3c(n2)-c2ccc(Cl)cc2C(c2c(F)cccc2F)=NC3)cc1`, the Potency is 7.69 µM (active).

As to `C#C[C@]1(O)CC[C@H]2[C@@H]3CCC4=CC(=O)CC[C@@H]4[C@H]3CC[C@@]21CC`, the Potency was 3.85 µM (active).
